# Assay results taken from ChEMBL document CHEMBL3988442, “University of Dundee, Small-Polar-MMV Screening Library” (2021).
# Target: T1, Methionyl-tRNA synthetase, putative (Leishmania donovani (strain BPK282A1)) (UniProt E9BF75)
# T1 sequence (whole entry): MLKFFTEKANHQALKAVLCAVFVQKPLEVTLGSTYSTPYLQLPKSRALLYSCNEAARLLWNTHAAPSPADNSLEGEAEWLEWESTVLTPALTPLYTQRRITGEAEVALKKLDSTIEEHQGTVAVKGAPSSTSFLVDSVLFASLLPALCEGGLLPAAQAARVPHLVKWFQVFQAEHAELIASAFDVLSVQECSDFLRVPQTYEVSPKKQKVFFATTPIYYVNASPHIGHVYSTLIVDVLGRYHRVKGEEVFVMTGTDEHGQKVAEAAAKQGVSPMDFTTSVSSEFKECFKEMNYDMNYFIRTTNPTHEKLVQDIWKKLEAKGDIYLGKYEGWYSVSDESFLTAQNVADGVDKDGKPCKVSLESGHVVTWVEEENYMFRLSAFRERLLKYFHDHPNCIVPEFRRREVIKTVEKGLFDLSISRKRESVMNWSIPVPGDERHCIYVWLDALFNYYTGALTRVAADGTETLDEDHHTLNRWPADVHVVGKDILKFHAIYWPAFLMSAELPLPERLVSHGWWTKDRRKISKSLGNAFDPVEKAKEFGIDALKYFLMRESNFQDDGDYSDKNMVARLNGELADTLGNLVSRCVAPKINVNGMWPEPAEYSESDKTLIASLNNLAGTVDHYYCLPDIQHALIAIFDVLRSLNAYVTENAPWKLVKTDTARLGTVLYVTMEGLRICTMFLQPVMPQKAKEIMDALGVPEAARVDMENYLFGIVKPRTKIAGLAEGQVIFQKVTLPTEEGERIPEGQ
# Experiment: Leishmania donovani Methionine tRNA synthetase (LdMetRS):v7. Dose response assay
# Format: functional
# Parameters: conc 80 nM, time 150 minutes
compound,measurement,setting,value
Cc1nc(N(C)CCC#N)c2c3c(sc2n1)CC(C)CC3 (stereo not given),PXC50,MAX_EFFECT 3.723404255,< 4
same,PXC50,MAX_EFFECT 5.699481865,< 4
Cc1nc(NCCCN2CCC(O)CC2)c2c(-c3cccs3)csc2n1,PXC50,MAX_EFFECT 4.325699746,< 4
same,PXC50,MAX_EFFECT 7.808564232,< 4
Cc1nc(NCC(=O)O)c2c3c(sc2n1)CCC3,PXC50,MAX_EFFECT 4.834605598,< 4
same,PXC50,MAX_EFFECT 5.289672544,< 4
Cc1nc(NCCCO)c2c(-c3cccs3)csc2n1,PXC50,MAX_EFFECT 5.852417303,< 4
same,PXC50,MAX_EFFECT 7.808564232,< 4
CCCNc1nc(-c2ccc(C)cc2)cc(C(F)(F)F)n1,PXC50,MAX_EFFECT 6.21761658,< 4
same,PXC50,MAX_EFFECT 10.10638298,< 4
Cc1sc2nc(C(F)(F)F)nc(N3CCN(C)CC3)c2c1C,PXC50,MAX_EFFECT 6.788511749,< 4
same,PXC50,MAX_EFFECT 7.049608355,< 4
Cn1cc(CN2CCC(F)(F)C3(CCN(c4ccccn4)C3)C2)cn1 (stereo not given),PXC50,MAX_EFFECT 6.802721088,< 4
same,PXC50,MAX_EFFECT 8.971962617,< 4
Cn1cc(CN2CCC(F)(F)C3(CCN(c4cccc(F)c4)C3)C2)cn1 (stereo not given),PXC50,MAX_EFFECT 7.256235828,< 4
same,PXC50,MAX_EFFECT 17.57009346,< 4
CCc1nc(N2CCN(CC)CC2)c2cc(CC)sc2n1,PXC50,MAX_EFFECT 7.407407407,< 4
same,PXC50,MAX_EFFECT 9.066666667,< 4
Cc1nc(N[C@@H](C)C(=O)O)c2c3c(sc2n1)CCCC3,PXC50,MAX_EFFECT 7.446808511,< 4
same,PXC50,MAX_EFFECT 9.32642487,< 4
Cc1ccc(-c2ncc(CNc3cnccc3CO)s2)o1,PXC50,MAX_EFFECT 7.511737089,< 4
same,PXC50,MAX_EFFECT 8.703703704,< 4
OB1OCc2cc(Cl)ncc21,PXC50,MAX_EFFECT 7.762557078,< 4
same,PXC50,MAX_EFFECT 14.1509434,< 4
CNC(=O)CNc1nc(C)nc2sc3c(c12)CCC3,PXC50,MAX_EFFECT 7.888040712,< 4
same,PXC50,MAX_EFFECT 9.319899244,< 4
Cc1nc(NCC(=O)O)c2cc(-c3ccccc3)sc2n1,PXC50,MAX_EFFECT 8.533333333,< 4
same,PXC50,MAX_EFFECT 10.58201058,< 4
COC(=O)c1sc2nc(C)nc(N(C)Cc3cc(C)on3)c2c1C,PXC50,MAX_EFFECT 8.556149733,< 4
same,PXC50,MAX_EFFECT 12.02185792,< 4
Cc1nn(C)cc1-c1cc(C(F)(F)F)nc(NC2CCN(C)CC2)n1,PXC50,MAX_EFFECT 9.138381201,< 4
same,PXC50,MAX_EFFECT 9.921671018,< 4
OB1OC(CN2CCOCC2)c2ccccc21 (stereo not given),PXC50,MAX_EFFECT 9.245283019,< 4
same,PXC50,MAX_EFFECT 9.589041096,< 4
CCc1nc(NC(C(=O)O)C(C)C)c2cc(CC)sc2n1 (stereo not given),PXC50,MAX_EFFECT 9.289617486,< 4
same,PXC50,MAX_EFFECT 12.29946524,< 4
CNS(=O)(=O)c1cc(C(C)C)c(Br)cc1C(C)C,PXC50,MAX_EFFECT 9.649122807,< 4
same,PXC50,MAX_EFFECT 14.58333333,< 4
OB1OCc2ccccc21,PXC50,MAX_EFFECT 10.0456621,< 4
same,PXC50,MAX_EFFECT -0.566037736,< 4
Cc1cc(C(F)(F)F)nc(N(C)Cc2c(C)noc2C)n1,PXC50,MAX_EFFECT 10.44386423,< 4
same,PXC50,MAX_EFFECT 10.70496084,< 4
Cc1ccc(N2CCCC(N(C)c3ncnc4c3CCC4)C2)nn1 (stereo not given),PXC50,MAX_EFFECT 10.79812207,< 4
same,PXC50,MAX_EFFECT 20.18518519,< 4
CCCN(CCOC)c1nc(C)nc2sccc12,PXC50,MAX_EFFECT 12.79373368,< 4
same,PXC50,MAX_EFFECT 15.14360313,< 4
CC1CCc2c(sc3nc(CN4CCOCC4)nc(NCC4CC4)c23)C1 (stereo not given),PXC50,MAX_EFFECT 17.08542714,< 4
same,PXC50,MAX_EFFECT 17.93611794,< 4
Cc1cc(C)n(-c2nc(N3CCCC3)c3c4c(sc3n2)CCCC4)n1,PXC50,MAX_EFFECT 18.42105263,< 4
same,PXC50,MAX_EFFECT 18.75,< 4
Cc1nnc(NCC2(c3ccccc3)CCC2)c(C#N)c1C,PXC50,MAX_EFFECT 19.71830986,< 4
same,PXC50,MAX_EFFECT 20.92592593,< 4
Cc1nc(N2CCN(c3ncccn3)CC2)c2c3c(sc2n1)CCCC3,PXC50,MAX_EFFECT 19.78609626,< 4
same,PXC50,MAX_EFFECT 20.21857923,< 4
CN(C)C(=O)CNC(=O)c1ccc2ccc(N(C)CC3CC3)n2c1,PXC50,MAX_EFFECT 21.76870748,< 4
same,PXC50,MAX_EFFECT 29.90654206,< 4
CC(C)C[C@H](N)COc1ccc(-c2ccccc2)c(F)c1,PXC50,MAX_EFFECT 23.6673774,< 4
same,PXC50,MAX_EFFECT 25.46583851,< 4
CCC(CO)Nc1nc(CSc2ccccc2)nc2sc3c(c12)CCC3 (stereo not given),PXC50,MAX_EFFECT 27.86885246,< 4
same,PXC50,MAX_EFFECT 29.94652406,< 4
